Bioassay records (PubChem)
Sampled rows, rich in hits. Any-hit rate of the full collection: about 7.6%.
Giardia killer – Small Molecules that selectively kill Giardia lamblia: qHTS | Giardia lamblia trophozoite viability | activity change, % at 7.66 µM, hits read low | 340,000 tested, 0.15% active | AID 540267, 2011; in the data active means activity change below about -80%; inconclusive means between about -30% and that limit;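 further: parasites exposed to compound for two days anaerobically before the ATP read; on the % scale 0 is the no-effect control and ±100 the full control effect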
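Trophozoites 100 cells/well + cpd; 48 hrs, 37 deg C, anaerobic. ATPLite 1-Step added, 15-30 min RT, luminescence read (ATP-based viability).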
RORgamma inh – qHTS for inhibitors of ROR gamma transcriptional activity. Nuclear receptor ROR-gamma (Mus musculus), P51450. Drosophila S2 Gal4-RORgamma UAS-luciferase reporter, 20 h. Potency, µM (titrated, usually from 53.6 µM), for inactives: top-dose activity change, negative = inhibition, most hits filed as inhibitors. 310,000 tested, 5.4% active. AID 2551, 2010; further: potency means the concentration at half of the fitted maximal effect; on the % scale 0 is the no-effect control and ±100 the full control effect; nearly all actives have a fitted effect of over 60% in size
Target sequence (P51450 whole entry, looked up, the tested form may be a part): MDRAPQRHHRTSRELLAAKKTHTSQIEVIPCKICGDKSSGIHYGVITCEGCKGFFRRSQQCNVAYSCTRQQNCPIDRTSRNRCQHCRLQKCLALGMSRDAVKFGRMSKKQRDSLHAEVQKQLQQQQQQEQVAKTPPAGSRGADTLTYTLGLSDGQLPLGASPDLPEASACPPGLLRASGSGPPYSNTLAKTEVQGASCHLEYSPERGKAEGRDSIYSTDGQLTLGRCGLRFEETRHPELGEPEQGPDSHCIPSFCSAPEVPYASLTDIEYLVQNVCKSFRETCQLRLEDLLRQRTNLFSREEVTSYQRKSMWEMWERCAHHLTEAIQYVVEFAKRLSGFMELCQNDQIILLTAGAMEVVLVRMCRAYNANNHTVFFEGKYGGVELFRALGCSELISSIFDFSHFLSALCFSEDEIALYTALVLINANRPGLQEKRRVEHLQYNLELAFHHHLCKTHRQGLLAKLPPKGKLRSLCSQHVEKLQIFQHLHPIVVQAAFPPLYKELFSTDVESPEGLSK
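Drosophila S2 cells stably expressing Gal4-DBD/mouse RORγ fusion under metallothionein promoter plus UAS-luciferase; compound 1 h, then 700 uM CuSO4 induction for 20 h at ambient temperature; inhibition read as reduced luminescence.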
BRCA1 expr act – qHTS Assay to Identify Small Molecule Activators of BRCA1 Expression | MCF7-BRCA1-FFLuc reporter, luminescence, 48 h; response scale: scaled: vehicle 0%, 10 µM genistein 100% | Potency, µM (series often up to 46.1 µM), inactives show at the highest dose activation, most hits filed as activators | 380,000 tested, 1.1% active; further: potency means the concentration at half of the fitted maximal effect; nearly all actives have a fitted effect of over 80% in size
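Quantitative HTS in MCF7 cells stably reporting BRCA1 expression via firefly luciferase. Compound treatment lasts 48 h at 37 °C in phenol-red free MEM. Activation is expressed relative to genistein at 10 microM and DMSO.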
p53 reactivation – qHTS assay for re-activators of p53 using a Luc reporter; H1299 p53-A138V BP100-luciferase reporter, luminescence, 24 h; Potency, µM (series often up to 92.2 µM), for the others: top-dose activity change, positive = activation, actives largely listed as activators; 320,000 tested, 0.063% active; further: potency means the concentration at half of the fitted maximal effect; % of control where 0% means no effect; nearly all actives have a fitted effect of over 45% in size
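p53-null H1299 cells stably carrying temperature-sensitive p53-A138V and a BP100-luciferase reporter were pinned with compounds (4-point, 1:5 series) and held 24 hrs at 37 deg C. Luminescence was read 10 min after detection reagent.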
ELG1 DNA repair – qHTS screen for small molecules that inhibit ELG1-dependent DNA repair in human embryonic kidney (HEK293T) cells expressing luciferase-tagged ELG1 | HEK293T ELG1-luciferase reporter, luminescence, 16 h; DNA damage induced by 5-fluorouridine | Potency, µM (top dose mostly 46.1 µM), inactives show at the highest dose activity change, negative = inhibition, actives largely listed as inhibitors | 330,000 tested, 2.3% active | AID 504467, 2011; further: potency means the concentration at half of the fitted maximal effect; on the % scale 0 is the no-effect control and ±100 the full control effect; nearly all actives have a fitted effect of over 55% in size
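Luminescence from the luciferase reporter, measured 30 min after ONE-Glo reagent at room temperature, was the read-out. Beforehand, 2,000 cells per well were exposed for 16 hr at 37 °C to 5-fluorouridine together with compound or vehicle.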
VP16 counter – VP16 counterscreen qHTS for inhibitors of ROR gamma transcriptional activity; Drosophila S2 Gal4-VP16 UAS-luciferase, luminescence, 20 h; Potency, µM (highest dose often 53.6 µM), inactives show at the highest dose activity, negative = inhibition, usual class: inhibitors; 310,000 tested, 3.5% active; AID 2546, 2010;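 further: Gal4-VP16 expression switched on by copper sulfate through the metallothionein promoter; potency means the concentration at half of the fitted maximal effect; on the % scale 0 is the no-effect control and ±100 the full control effect; nearly all actives have a fitted effect of over 50% in size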
The depositor's hits bear a star; ? = inconclusive; . = no result shown; [ ] = dose if it differs, or a comment. Unless noted, the call rests on the fitted dose curve; in most records, active means well fitted curve in the direction sought with a large enough effect; inconclusive means small, poorly fitted or top-dose-only effect, or another doubt; inactive means no such curve, though single readings can be large; an effect the other way counts as inactive or inconclusive.

SMILES | Giardia killer | RORgamma inh | BRCA1 expr act | p53 reactivation | ELG1 DNA repair | VP16 counter
COc1ccc(NC(=O)CN(C)C(=O)/C=C/c2cn(-c3ccccc3)nc2-c2ccc(C)cc2)cc1 | -3.3 | . | -50.0% | 0.8% | ? | .
Cc1ccc(C(O)c2ncc(-c3ccccc3C)[nH]2)cc1 (configuration not stated) | . | . | 36.2% | . | . | .
Cn1c(=O)c2c(-c3ccccc3)n(-n3cnnc3)cc2n(C)c1=O | 4.4 | 17.8µM* | -10.1% | -27.7% | ? | ?
Cc1nnc(-c2ccccc2)c(=O)n1/N=C/c1c(O)ccc2ccccc12 | -3.0 | ? | -80.6% | 8.9% | ? | 17.8µM*
COc1ccc(/C=C(/NC(=O)c2ccccc2)c2nc3ccccc3[nH]2)cc1OC | -5.0 | 21.5% | -21.0% | -23.9% | -12.6% | -12.3%
COC(=O)c1cc(/C=C/c2ccccc2)[nH]n1 | -1.3 | 19.0% | ? | . | ? | 20.1%
O=C(O)CC(CC(=O)O)(C(=O)O)c1ccccc1 | -26.0 | -6.5% | -4.9% | 0.7% | 8.1% | -0.6%
Cc1ccc(-n2ncc3c(NCc4cccnc4)ncnc32)c(C)c1 | -0.6 | ? | -33.4% | -0.7% | 8.5% | 17.8µM*
CN(/N=C/c1cc(Br)cc(Br)c1O)c1cccc(C(F)(F)F)n1 | 8.8 | -41.3% | -96.7% | 6.0% | 7.3µM* | ?
O=C(NCc1ccco1)C1CCN(C(=O)c2cc3sccc3n2Cc2ccc(Cl)cc2)CC1 | 4.1 | ? | -91.0% | -5.0% | 18.4µM* | ?
CCc1ccc(NC(=O)C2CCCN(S(C)(=O)=O)C2)cc1 (configuration not stated) | 16.5 | 21.1% | 21.0% | 10.8% | -0.4% | -12.5%
CCCc1ccc(OCc2ccc(C(=O)N3CCN(c4ccccn4)CC3)o2)c(OC)c1 | 16.1 | -24.6%[0.365 µM] | 23.2% | -19.1% | 16.4µM* | .
COc1ccc(CNC(=S)Nc2ccc(F)c(Cl)c2)cc1 | 6.3 | 7.08µM* | -9.6% | -0.5% | 17.2% | ?
c1ccc(-c2nc(N3CCN(c4ccccc4)CC3)nc(-n3ccnc3)n2)cc1 | -8.7 | 12.6µM* | -52.0% | 2.2% | ? | 15.8µM*
N=c1c2c(n(Cc3ccccc3)c3c1CCC3)CCC2 | 15.5 | 13.0% | -59.4% | 0.7% | 2.91µM* | ?
CCN(CC)S(=O)(=O)c1ccc(N2CCOCC2)c(NC(=O)COc2ccc(OC)cc2)c1 | -8.8 | . | -25.7% | -8.9% | 18.3µM* | .
CCSc1nc2c(c(=O)[nH]c(=O)n2C)n1CC(O)COc1ccccc1C (configuration not stated) | 2.1 | 7.9% | -29.2% | -1.4% | 16.4µM* | -14.1%
CCOc1ccc(C(=O)Nc2ccc(N3CCN(C(C)=O)CC3)cc2)cc1[N+](=O)[O-] | -23.2 | 11.7% | -7.0% | -6.2% | -27.8% | -0.3%
CCCCNC(=S)Nc1ccc(Cl)cc1 | 7.0 | 7.08µM* | ? | ? | 21.4% | ?
CSCCC(=O)Nc1ccc(C(C)=O)cc1 | 1.3 | 14.0% | 12.6µM* | ? | ? | 1.5%
C#CCOn1c(-n2nc(C)cc2C)nc2ccccc2c1=O | 14.1 | 11.2µM* | -3.7% | 0.5% | 12.0% | ?
CNC(=S)N/N=C/c1c(C(=O)OC)cnn1-c1ccc(F)cc1F | 18.2 | 8.91µM* | -32.4% | -7.2% | ? | ?
NC(=O)c1ccccc1NC(=O)CN1CCN(Cc2ccc(Cl)cc2Cl)CC1 | 3.7 | ? | -45.3% | -12.6% | 10.3µM* | -24.6%
O=C(Nc1ccn(-c2ccccc2)n1)c1ccc(Cl)cc1 | ? | 3.1% | 60.2% | ? | ? | 1.3%
CCOc1ccc(N(C)S(=O)(=O)c2ccc(C)c(C(=O)OCC(=O)c3c[nH]c4ccccc34)c2)cc1 | 1.0 | 34.5% | -42.7% | 1.3% | ? | -3.9%
SMILES | Giardia killer | RORgamma inh | BRCA1 expr act | p53 reactivation | ELG1 DNA repair | VP16 counter
Cc1nn(C)c(Cl)c1CN1CCN(CCC(C)C)C(CCO)C1 (configuration not stated) | 8.3 | -10.6% | -13.7% | 5.0% | -11.9% | 0.7%
CCOc1ccc(NC(=O)CN(C)C(=O)c2c(-c3ccccc3)noc2C)cc1OCC | 10.9 | . | -11.1% | -3.4% | -6.7% | .
O=C(N/N=C/c1ccc(N2CCOCC2)o1)c1cccc([N+](=O)[O-])c1 | 5.3 | -26.2% | 8.5% | -8.8% | -2.0% | -21.4%
CC(C)(C)c1cc(C(=O)NNC(=O)Nc2ccccc2)n(Cc2ccccc2)n1 | 2.7 | 0.0631µM* | -2.4% | 2.9% | 6.6% | -40.0%
CC1CCCC(NC(=S)NC(=O)c2ccccc2Br)C1C (configuration not stated) | 2.3 | 2.51µM* | -34.4% | ? | ? | 5.01µM*
Cc1ccc(S(=O)(=O)CC(c2ccccc2)N2CCCCC2)cc1 (configuration not stated) | 4.3 | -2.6% | -12.3% | 1.3% | 10.8% | -9.6%
COc1ccc(NC(=O)c2nnn(Cc3ccc(SC)cc3)c2N)c(OC)c1 | 6.6 | 4.3% | 23.8% | 1.7% | 16.8% | -1.3%
Cc1cc(C)nc(NC(=O)c2ccc(Cl)c([N+](=O)[O-])c2)n1 | 31.1 | 18.3% | -18.1% | 2.8% | -9.9% | 9.2%
COc1cc(/C=C2/C(C)=C(C#N)c3nc(N)c(C#N)c(C)c32)ccc1OCC(=O)O | -10.2 | 4.0% | -8.2% | 3.3% | -17.4% | -6.5%
Cc1ccc(CN2CCc3c(OCC(=O)Nc4cccc(C)c4C)cccc3C2=O)cc1 | . | ? | . | -1.5% | ? | -14.0%
Cc1ccccc1OCC(=O)Nc1cccc(S(=O)(=O)NC2=NCCCCC2)c1 | 17.0 | . | 0.9% | -2.1% | -0.7% | .
O=C(O)CCCC(=O)Nc1ccc(OCc2nc3ccccc3s2)cc1 | -12.8 | 9.3% | 26.4% | 10.6% | ? | 18.1%
CN1/C(=C\C(=O)c2cccc([N+](=O)[O-])c2)Sc2ccccc21 | 10.1 | 19.8% | 2.24µM* | -6.4% | ? | 18.6%
C=CCn1c(SCc2nc3cc(C(=O)OC)ccc3c(=O)[nH]2)nc2sc(CC)cc2c1=O | 15.2 | 20.2% | -12.6% | 5.8% | 8.2µM* | -10.5%
